The campaign covered roughly 94,000 compounds. About 6,200 (6.6%) were called active. Where a call stands in place of a potency, no number is given. Roughly 31% stayed inconclusive and do not appear here. Calls come from the whole dose curve; as a rule, active = well fitted inhibition curve with a large enough effect; inconclusive = small, poorly fitted or top-dose-only effect; inactive = flat fitted curve, though single readings scatter. This excerpt belongs to a sample that is enriched for actives.

The text below walks through data of PubChem BioAssay AID1345083 (National Center for Advancing Translational Sciences (NCATS), 2018).
Potency is the fitted concentration of half-maximal effect.

This test is described as follows: Cytotoxic Profiling in HEK 293 Cell Line of Diverse Libraries Using Quantitative High-Throughput Screening. Note: nearly all actives have a fitted effect of over 60% in size. To be noted: HEK 293 viability, ATP luminescence (CellTiter-Glo), 48-72 h; series mostly up to 115 µM. The method in brief:
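HEK 293 cells seeded at 250 cells/well were exposed to compound for 48 or 72 hr at 37 degree Celsius. Viability taken as ATP content by CellTiter-Glo luminescence.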
On the technique in general: Cellular ATP, detected with luciferase, serves as a proxy for viable cell number.
`COc1ccc(S(=O)(=O)N2[C@@H]3CC[C@H]2CC(NC(=O)c2ccncc2)C3)cc1` (stereo partly drawn): the Potency entry is “inactive”. Next, `CCCn1c(C)cnc1C1CCN(C(=O)C2CCCC2)C1` (stereo not drawn): “inactive”; `COCCCNC(=O)N1CCC(Cc2noc(-c3ccncc3)n2)C1` (stereo not drawn): “inactive”. In the case of `COc1cc2c(cc1OC)C(CNC(=O)c1ccc(Cl)cc1)N(C(=O)Nc1ccccc1)CC2` (stereo not drawn) it was “inactive”. Consider `CC(=O)N1CCN(C(=O)C[C@@H]2c3nc(NC(=O)c4cccs4)sc3C[C@@H]3[C@](C)(CO)[C@H](O)CC[C@]32C)CC1`, for which the Potency entry was “inactive”. Next, `CC(C)N1Cc2cc(C(=O)O)sc2C1`: “inactive”; `O=C(NC1CCCc2c1[nH]c1ccc(F)cc21)c1ccccn1` (stereo not drawn): “inactive”. Next, `Cc1ccc(C(=O)N2CCC(c3nn(-c4ccccn4)c(=O)[nH]3)CC2)cc1`: “inactive”; `Cc1nc(C)c(C(=O)N2CCCN(S(=O)(=O)c3ccccc3)CCC(=O)NCC2)s1`: “inactive”.

Regarding `Cc1ccc(NC(=O)c2cc(C(C)(C)C)nc3c2cnn3C)cc1`, the Potency was 79.4 µM (active).

For the molecule `CCOC(=O)C1(Cc2ccccc2F)CCCN(C(=O)CN2CCOC2=O)C1` (stereo not drawn), the Potency entry is “inactive”. For the molecule `CC1=Nc2cc(C(=O)NCc3ccc(C)cc3)ccc2Sc2ccc(Cl)cc21`, the Potency is 31.6 µM (active).

For the molecule `COc1ccc(-c2nnc3n2CCN([S+](C)(=O)[O-])C3)cc1`, the Potency result is “inactive”. Regarding `Cc1ccccc1S(=O)(=O)N1CCCC(CCC(=O)NCC2CCCCC2)C1` (stereo not drawn), the Potency is 39.8 µM (active).

With `COc1ccc(S(=O)(=O)N2CCc3c(C(=O)NCCc4ccccn4)cccc32)cc1`, the Potency is 44.7 µM (active). For `O=C(NC1C[C@H]2CC[C@@H](C1)N2S(=O)(=O)c1ccc2c(c1)OCCO2)c1ccc(F)cc1` (stereo partly drawn), the Potency entry was “inactive”. For the molecule `c1cncc(-c2cnc([C@@H]3COCCN3Cc3cnc4ccccc4c3)[nH]2)c1`, the Potency result is “inactive”. In the case of `O=C1Nc2ccccc2CC12CCN(CC1CCCCC1)CC2` it was “inactive”; in that of `COCC(=O)N1CCCN(Cc2ccncc2)C(c2ccccc2)CC(=O)NCC1` (stereo not drawn), “inactive”. In the case of `CC1CCN(c2ccc(CNC(=O)CN3CCCc4nc(C5CC5)ncc4C3=O)cc2)CC1` it was “inactive”; in that of `COc1ccc(-c2nc3ccncc3[nH]2)cc1`, 20 µM (active). With `O=C(NCc1ccccc1-n1cncn1)C1CC(=O)N(Cc2ccccn2)C1` (stereo not drawn), the Potency entry is “inactive”. In the case of `CCOc1ccc(C(=O)N2CCC(n3cc(-c4nc(C)no4)nn3)C2)cc1` (stereo not drawn) it was “inactive”; in that of `N#Cc1ccc(CN2CCC3(Cc4ccccc4NC3=O)C2)cc1` (stereo not drawn), 89.1 µM (active); in that of `Cn1ncc2c(C(=O)NCc3ccc(C(F)(F)F)cc3)cc(C3C=C(C(F)(F)F)C=CC3)nc21` (stereo not drawn), “inactive”.

For `OC1(CN2CCC(CCn3cccn3)CC2)CNCCOC1` (stereo not drawn), the Potency entry was “inactive”. Next, `O=C1NC2(CCN(C(=O)c3ccccc3)C2)COc2ccccc21` (stereo not drawn): 100 µM (active); `Cn1c([C@H]2CCN(C3CCOCC3)C2)nc2ccccc21`: “inactive”.

`O=C(CN1C(=O)NC2(CCOCC2)C1=O)Nc1cccc(Br)c1`: the Potency result is “inactive”. On to `O=C(NC1CCCN(c2nc3ncccc3o2)C1)c1ccc(F)cc1` (stereo not drawn), for which the Potency result is “inactive”. In the case of `O=C1NCc2ccccc2CC12CCN(Cc1ccc(O)cc1)CC2` it was “inactive”. Turning to `Cc1ccc(N2CC(c3noc(-c4cc(Cl)ccc4F)n3)CC2=O)cc1` (stereo not drawn), the Potency entry was “inactive”. For the molecule `COC(=O)[C@H]1CCCN1C(=O)[C@@H]1C[C@@H](NS(=O)(=O)c2cccs2)CCN1C(=O)COCC(=O)O`, the Potency result was “inactive”. Next, `COc1ccccc1-c1cnc(NC(=O)c2ccc(Cl)cc2)c2c1CCO2`: 63.1 µM (active). On to `CC(=O)Nc1ccc(-c2c(-c3ccc4c(c3)OCO4)nn(-c3cc(C)ccc3C)c2OC(C)=O)cc1`, for which the Potency is 39.8 µM (active).

Take `CNC(=O)c1cc[nH]c1C1CCCN(C(=O)c2noc(C)c2Cn2cccn2)C1` (stereo not drawn): the Potency entry was “inactive”. Next, `Cc1ccc(NC(=O)c2nnn3c2COC(c2ccc(F)cc2)C3)c(Br)c1` (stereo not drawn): “inactive”; `CC(=O)N1CC2(CCN(CCCn3ccnc3C)CC2)CC1C(=O)O` (stereo not drawn): “inactive”; `COCC(=O)N[C@@H]1CN(Cc2ccccc2OC(C)C)C[C@H]1CO`: “inactive”. Take `CN(C)c1ccc(CNCC2(COc3ccc(S(C)(=O)=O)cc3)C[C@@H](O)[C@@H](O)C2)cc1` (stereo partly drawn): the Potency entry was “inactive”. For the molecule `CC(C)Nc1ncc(C(=O)NC2CCCN(CCc3ccccc3)C2)cn1` (stereo not drawn), the Potency result was “inactive”. As to `O=C(NCc1ccc(F)c(F)c1)C1CCCN(Cc2cccc(-c3cccs3)c2)C1` (stereo not drawn), the Potency is 5.62 µM (active). Next, `CCn1cnnc1CC1CCN(C(=O)C2CCN(Cc3nc(-c4cccc(C)c4)oc3C)CC2)CC1`: “inactive”. As for `CNC(=O)N1CCC2(CC1)CC(Cc1cccc(F)c1)CCO2` (stereo not drawn), the Potency result is “inactive”. In the case of `O=C(CC1CCN(C(=O)c2ccccc2)C1)NC1CC1` (stereo not drawn) it was “inactive”; in that of `COc1ccc(C(=O)NCC23CCC=C2N(C)C(=O)CC3)cc1OC` (stereo not drawn), “inactive”. Next, `COc1ccc(Cn2c(CN(C)S(C)(=O)=O)n[nH]c2=O)cc1`: “inactive”; `N#Cc1ccc(C(=O)N2C[C@@H]3C[C@H](C2)c2ccc(-c4ccc(OC(F)(F)F)cc4)c(=O)n2C3)cc1`: “inactive”; `Cc1nn(CCC#N)c(C)c1[C@@H]1C=C[C@@H](NS(=O)(=O)c2ccccc2)C1`: “inactive”. For `O=C1CCN(Cc2ccc3c(c2)CCO3)CCOCCN1`, the Potency result is “inactive”.

On to `O=C(NCc1ccc(F)cc1)c1ccc2nnc(Cc3ccco3)n2c1`, for which the Potency result is “inactive”. In the case of `CCN1c2cc(C(=O)Nc3ccc(F)c(Cl)c3)ccc2C(=O)N2CCCCC21` (stereo not drawn) it was 39.8 µM (active); in that of `Cc1cc(C)n(CC(=O)N2CCC3(CC2)NCCc2c3[nH]c3ccccc23)n1`, “inactive”; in that of `CN(Cc1ccccc1)Cc1ccc(F)cc1`, “inactive”. As for `CN(c1ccccc1)c1cc(=O)c2ccnc(Nc3cccc([S+](C)(=O)[O-])c3)c2o1`, the Potency was 100 µM (active).

In the case of `O=C1CCN(C(=O)C2CCN(C(=O)CCCc3ccccc3)CC2)CCCCCCN1`, the Potency result was “inactive”. In the case of `CC(C)S(=O)(=O)N1CCC(OCc2noc(C3CCCO3)n2)CC1` (stereo not drawn), the Potency entry was “inactive”. Next, `O=c1n(Cc2ccc(F)cc2)nc2n1CCCCC2`: “inactive”. Next, `O=C(NCc1cccnc1)c1cn2cc(-c3cccc(C(F)(F)F)c3)sc2n1`: 28.2 µM (active); `COc1ccccc1Nc1ccnc(N2CCN(C(=O)c3ccc(C(F)(F)F)cc3)CC2)n1`: 39.8 µM (active). In the case of `COc1cc(OC)c(NC(=O)N2CCCC2c2nncn2C2CCCC2)cc1Cl` (stereo not drawn) it was “inactive”; in that of `O=C(NCC1CCCO1)c1noc(-c2ccccc2F)n1` (stereo not drawn), “inactive”.

`O=C(O)C[C@@H]1CCN(C(=O)c2ccc(C(F)(F)F)cc2)C[C@@H]1CCN1CCN(c2ccc(F)cc2)CC1`: the Potency result was “inactive”.
